40 targets from the supplement of paper PMC4188521 can be followed below.

Compound in the assay: CCc1cnn2c(NCc3ccc[n+]([O-])c3)cc(N3CCCC[C@H]3CCO)nc12 [dinaciclib]
Description: cell viability remaining relative to DMSO control; higher = less cytotoxic (more viable cells). To be noted: 100 nM; 24 h. How it is done:
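Solid tumor cell lines were treated with dinaciclib (100 nM) for 24 hr. Viability was measured by CellTiter-Glo ATP luminescence and expressed as % of DMSO-treated control wells (mean of 2-6 plates, triplicate wells per plate).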
On to H292, for which the cell viability remaining is 51.5%.

Consider NUGC4, for which the cell viability remaining amounted to 108%.

Consider SW1573, for which the cell viability remaining turned out to be 99%.

Take ZR751: the cell viability remaining was 91.3%.

With MFE319, the cell viability remaining was found to be 78.3%.

Regarding SW480, the cell viability remaining amounted to 81.7%.

Consider HCC1428, for which the cell viability remaining amounted to 19.7%.

As to TYKNU, the cell viability remaining came to 83.8%.

Turning to HCC827, the cell viability remaining worked out at 67.9%.

In the case of CAMA1, the cell viability remaining was 51.8%.

As for H1975, the cell viability remaining was found to be 69.4%.

Consider MDAMB453, for which the cell viability remaining was determined as 65.4%.

Turning to HS746T, the cell viability remaining is 83%.

For the target COLO679, the cell viability remaining worked out at 68.6%.

With H1838, the cell viability remaining was found to be 90.6%.

Consider H1792, for which the cell viability remaining stood at 60.9%.

With A498, the cell viability remaining came out at 68.3%.

As to RD, the cell viability remaining turned out to be 41.1%.

For the target SKMES1, the cell viability remaining amounted to 53.9%.

Take SCC4: the cell viability remaining was found to be 66.5%.

Turning to SKNAS, the cell viability remaining was 35%.

As for KPL1, the cell viability remaining amounted to 50.2%.

Turning to OE33, the cell viability remaining worked out at 51.6%.

For MIAPACA2, the cell viability remaining was found to be 41.2%.

As for MCF7, the cell viability remaining came to 76%.

As for SKOV3, the cell viability remaining worked out at 81.1%.

As for G361, the cell viability remaining is 4.9%.

Regarding T84, the cell viability remaining was 76.2%.

With EFE184, the cell viability remaining was found to be 93.1%.

HS578T: the cell viability remaining came out at 69.3%.

Regarding HT144, the cell viability remaining came to 48.6%.

Take OV7: the cell viability remaining worked out at 73.4%.

With RKN, the cell viability remaining came to 55.6%.

HCT15: the cell viability remaining amounted to 45.4%.

For the target RMGI, the cell viability remaining came out at 83.4%.

SKMEL30: the cell viability remaining came to 62.5%.

For COV362, the cell viability remaining was determined as 81%.

As for HLE, the cell viability remaining came out at 37.7%.

Take CAL54: the cell viability remaining turned out to be 78.9%.

Consider H1944, for which the cell viability remaining came to 76.9%.
